A selection: hits, their analogues and other compounds. The true share with any hit is near 10%.
BAZ2B inh: qHTS Assay for Inhibitors of BAZ2B; actives 4.4% (n = 360,000); Potency, µM (doses to about 114 µM), for the others: at the top dose activity change, negative = inhibition, hits mostly inhibitors; AlphaScreen BAZ2B-H3K14Ac peptide displacement; AID 504333, 2011; Bromodomain adjacent to zinc finger domain protein 2B (Homo sapiens), Q9UIF8; further: potency means the concentration at half of the fitted maximal effect; on the % scale 0 is the no-effect control and ±100 the full control effect; nearly all actives have a fitted effect of over 60% in size
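BAZ2B (50 nM) with biotin-H3(5-23)K14Ac peptide (50 nM) in PBS pH 7.4, 0.01% Tween-20, preformed 30 min, then compound 30 min at room temperature; top concentration 110uM. AlphaScreen streptavidin donor/nickel chelate acceptor beads (10 ug/mL final), 20 min dark, signal read.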
CtBP-E1A inh: qHTS Assay for Inhibitors of the CtBP/E1A Interaction. activity change, % (test concentration not listed). AlphaScreen GST-E1A/His-CtBP binding, 1536-well; hits give low values. AID 651724, 2012. actives 0.49% (n = 340,000). CtBP / adenovirus E1A interaction (AlphaScreen); in the data active means activity change below about -65%; inconclusive means mostly about -30% to -63%; further: on the % scale 0 is the no-effect control and ±100 the full control effect
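In 5 uL wells, 23 nL compound meets equimolar GST-E1A and His-CtBP (5X stock 125 nM each) for 2 h, 37 °C. Beads (5X, 50 ug/mL) then 1 h, 37 °C, dark.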
JMJD2A Tudor inh: qHTS Assay for Inhibitors of JMJD2A-Tudor Domain | AlphaScreen JMJD2A-Tudor / H3K4me3 peptide binding | Lysine-specific demethylase 4A (Homo sapiens), O75164 | actives 4.4% (n = 390,000) | AID 504339, 2011 | Potency, µM (titrated, usually from 114 µM), without a hit: at the top dose activity change, negative = inhibition, usual class: inhibitors; further: potency means the concentration at half of the fitted maximal effect; on the % scale 0 is the no-effect control and ±100 the full control effect; nearly all actives have a fitted effect of over 50% in size
Six1-Eya2 blk: qHTS Assay for Inhibitors of the Six1/Eya2 Interaction | Homeobox protein SIX1 (Homo sapiens) + Protein phosphatase EYA2 (Homo sapiens), … | AlphaScreen GST-Six1/His-Eya2 binding, biochemical; hits give low values | activity change, % (concentration not given with the values) | actives 0.56% (n = 360,000); in the data active means activity change below about -65%; inconclusive means mostly about -30% to -63%; further: on the % scale 0 is the no-effect control and ±100 the full control effect
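AlphaScreen with GST-Six1 and His-Eya2 (5X mix: 250 nM and 500 nM), glutathione donor and nickel acceptor beads; buffer 50 mM Tris pH 8.0, 300 mM NaCl, 1 mM TCEP; 1 h at 37 C in the dark.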
HP1b chromo inh: HTS for Inhibitors of HP1-beta Chromodomain Interactions with Methylated Histone Tails. Chromobox protein homolog 1 (Homo sapiens), P83916. AlphaScreen HP1-beta / biotin-H3K9me3 peptide binding. Potency, µM (series often up to 114 µM), for the others: at the highest dose activity change, negative = inhibition, most hits filed as inhibitors. actives 0.56% (n = 390,000). AID 540317, 2011; further: potency means the concentration at half of the fitted maximal effect; nearly all actives have a fitted effect of over 70% in size
Target sequence (P83916 whole entry, looked up): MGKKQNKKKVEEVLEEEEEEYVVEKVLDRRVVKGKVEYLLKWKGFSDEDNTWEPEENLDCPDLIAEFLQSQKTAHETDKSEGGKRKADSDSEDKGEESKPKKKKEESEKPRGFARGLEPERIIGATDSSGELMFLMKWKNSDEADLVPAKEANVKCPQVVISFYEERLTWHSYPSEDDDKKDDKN
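HP1-beta protein (50 nM final) preincubated 30 min at room temperature with biotinylated H3(1-18)K9me3 peptide (50 nM) in PBS pH 7.4, 0.01% Tween-20, then compound added for 30 min. AlphaScreen streptavidin donor/nickel chelate acceptor beads (10 ug/mL final), 30 min dark, luminescence read.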
G9a block: qHTS Assay for Inhibitors of Histone Lysine Methyltransferase G9a | G9a H3K9 monomethylation, AlphaScreen, 2 h | Histone-lysine N-methyltransferase EHMT2 (Homo sapiens), Q96KQ7 | Potency, µM (titrated, usually from 102 µM), without a hit: top-dose activity, negative = inhibition, hits mostly inhibitors | actives 8.8% (n = 350,000); further: potency means the concentration at half of the fitted maximal effect; on the % scale 0 is the no-effect control and ±100 the full control effect; nearly all actives have a fitted effect of over 75% in size
Target sequence (Q96KQ7 913-1193 limits assumed): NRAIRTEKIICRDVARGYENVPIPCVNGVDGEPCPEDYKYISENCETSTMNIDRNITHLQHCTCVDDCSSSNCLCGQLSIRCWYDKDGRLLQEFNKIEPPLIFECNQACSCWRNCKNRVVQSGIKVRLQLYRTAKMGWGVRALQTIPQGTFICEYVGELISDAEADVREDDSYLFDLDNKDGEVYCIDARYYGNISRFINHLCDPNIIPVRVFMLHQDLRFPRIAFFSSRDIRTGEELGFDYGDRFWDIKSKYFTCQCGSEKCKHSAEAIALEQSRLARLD
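G9a (20 nM) was preincubated 15 min with compound, then reacted 2 h at room temperature with 500 nM biotin-H3K9 peptide and 20 µM SAM. Monomethyl-H3K9 detected by AlphaScreen using anti-H3K9me1 antibody.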
An asterisk follows results filed as active; u = inconclusive; x = no result shown; [ ] = remark or other dose. Unless noted, the call rests on the fitted dose curve; in most records, active means well fitted inhibition curve with a large enough effect; inconclusive means small, poorly fitted or top-dose-only effect; inactive means no such curve, though single readings can be large or run the other way.

SMILES | BAZ2B inh | CtBP-E1A inh | JMJD2A Tudor inh | Six1-Eya2 blk | HP1b chromo inh | G9a block
C[C@@H]1CN([C@@H](C)CO)C(=O)CCCn2nncc2CO[C@@H]1CN(C)S(=O)(=O)c1cccs1 | x | 7 | x | 6 | x | x
NC(=O)[C@@H]1CCCCNc2c(F)cc([N+](=O)[O-])cc2C(=O)N[C@@H](CC(=O)O)C(=O)NCC(=O)N1 | -4% | 3 | -6% | 8 | 53% | u
Cc1ccc(-n2c(SCc3ccccc3C)nc3[nH]ncc3c2=O)cc1C | -24% | x | u | x | 10% | -34%[59 µM]
CN(C)c1ccc(CN(Cc2ccco2)C(=O)c2ccc(F)cc2)cc1 | 35µM* | x | 45µM* | x | u | 13µM*
CCCC(C(=O)Nc1cccc(S(=O)(=O)N2CCCC2)c1)c1ccccc1 (stereo not given) | 4% | 7 | 4% | -8 | 26% | 16µM*
COc1ccc(C2C=C(c3ccc(Cl)cc3)Nc3nc(NC(C)=O)nn32)cc1 (stereo not given) | 32µM* | x | x | x | x | u
O=C(CCNS(=O)(=O)c1cccc2nsnc12)Nc1ccc(F)cc1 | 1% | x | 6% | x | 21% | -5%[59 µM]
Cc1ccc(C)c(NC(=O)CN2C(=O)CCc3ccccc32)c1 | 79µM* | x | u | x | -7% | u
Cc1cccc(-c2nc(S(=O)(=O)c3ccc(Cl)cc3)c(N3CCCCCC3)o2)c1 | u | x | -25% | x | -18% | u
CCOC(=O)N1CCN(S(=O)(=O)c2ccc(C(=O)Nc3sc4c(c3C(N)=O)CC(C)(C)NC4(C)C)cc2)CC1 | -23% | -6 | -21% | -6 | 23% | 50µM*
Cc1ccc(N=Nc2c(C)[nH][nH]c2=O)c(C)c1 | u | -17 | u | -24 | -24% | u
Cn1cccc1/C=N/N1CCN(c2ccccn2)CC1 | 50µM* | 4 | u | -19 | -58% | 16µM*
CCN(CC)c1ccc(-n2nc3cc(C)c(NC(=O)c4ccccc4C)cc3n2)c(C)c1 | 37% | x | 47% | x | 129% | 95%[59 µM]
CC1CCN(c2nc(-c3ccccc3O)nc3ccccc23)CC1 | 0% | 7 | 22% | -1 | 67% | 5%[59 µM]
Cc1cc(S(=O)(=O)N(Cc2ccccc2)Cc2ccc(N(C)C)cc2)ccc1-n1cnnn1 | -33% | u | 40µM* | u | -23% | 8.9µM*
CSc1ccc(C(=O)C2CCCN(S(=O)(=O)c3c(C)noc3C)C2)cc1 (stereo not given) | -24% | -1 | -14% | 5 | 42% | 12%
COC1=CC(=O)C[C@@H](C)[C@]12Oc1c(Cl)c(OC)cc(OC)c1C2=O | -7% | 4 | -18% | 0 | 14% | 19%[12.7 µM]
C1CSC2(N1)C1CC3CC(C1)CC2C3 (stereo not given) | -2% | -1 | -33% | -7 | -4% | 6.3µM*
Cc1ncc(S(=O)(=O)c2ccccc2)c(-c2ccccc2)n1 | -10% | -4 | 22% | -2 | 27% | u
O=C1C(C=Nc2ccccc2O)=C(O)c2ccccc21 | -27% | u | -26% | -20 | 24% | 2%[59 µM]
NC(=O)c1nc(-c2ccc(F)c(F)c2)nc2c1[nH]c(=O)n2-c1cccc(Cl)c1 | 2% | x | -10% | x | 34% | 9%[59 µM]
O=c1c2ccccc2[nH]c(=S)n1Cc1cccnc1 | 1% | 7 | 28µM* | -1 | -22% | -7%[59 µM]
Cc1ccc(C)c(NC(=S)c2nc3ccccc3s2)c1 | 4% | u | 14µM* | u | -15% | u
CC1=C(C(=O)OCc2ccccc2)C(c2ccccc2Cl)NC(=O)N1CCCCCC(=O)O (stereo not given) | -31% | -1 | -4% | 0 | 24% | 79µM*
CC(C)(C)c1ccc2c(c1)OC(C(=O)N/N=C\c1ccc(-c3cccc(C(=O)O)c3)o1)CO2 (stereo not given) | 50µM* | 7 | -25% | -16 | 3% | 40µM*
SMILES | BAZ2B inh | CtBP-E1A inh | JMJD2A Tudor inh | Six1-Eya2 blk | HP1b chromo inh | G9a block
CC(C)(C)C(=O)Nc1ccc(C(=O)Nc2cccc(Oc3ccc(C(=O)O)c(C(=O)O)c3)c2)cc1 | -33% | x | -33% | 1 | -2% | 45µM*
CC1=CC(=Nc2c(C)n(C)n(-c3ccccc3)c2=O)C=C(C)C1=O | -71% | 41 | -27% | 17 | u | 40µM*
CC(C)c1ccc(NC(=O)CNCC(c2ccccc2)N(C)C)cc1 (stereo not given) | u | 8 | 45µM* | 0 | -14% | 35µM*
COc1ccc(N=C2CC(C)(C)CC(=O)/C2=C(/O)c2ccccc2)cc1 | -27% | 8 | -10% | 5 | 33% | -21%
Nc1ccc2nc(-c3ccccc3)[nH]c2c1 | u | -15 | -34% | -2 | -3% | -10%[59 µM]
COCCN=C1Sc2nc3c(C)cccc3cc2CN1Cc1ccco1 | -9% | -14 | u | -11 | -21% | 11%[2.33 µM]
COc1ccc(CCNC(=O)c2sc3nc4n(c(=O)c3c2C)CCC4)cc1 | 7% | -19 | -5% | -7 | 15% | -38%
CN(C)c1ccc(-n2cc3c(=O)n(C)c(=O)n(C)c3c2)cc1 | 35µM* | -28 | u | u | u | 45µM*
Cc1cc(C(=O)N/N=C/c2ccc(O)c(O)c2O)c(C)n1-c1ccccc1 | 56µM* | u | 56µM* | u | u | 10µM*
CC1(C)C2(C#N)C(=O)NC(=O)C12C#N (stereo not given) | x | 5 | -1% | 7 | 8%[57 µM] | x
COc1cccc(/C=C/C(=O)OCC(=O)Nc2cccc(S(=O)(=O)N3CCOCC3)c2)c1OC | -17% | 0 | -21% | 4 | -1% | 3%
CCOc1ccccc1OCCOCCN1CC(C)OC(C)C1 (stereo not given) | u | 0 | u | -5 | -21% | 16µM*
COc1cccc(-c2nn(-c3ccccc3)cc2CN(C)Cc2c(C)nc3ccccn23)c1 | -38% | x | 56µM* | -3 | -28% | u

Screens deposited in PubChem by National Center for Advancing Translational Sciences (NCATS).
